Results reported in PubChem BioAssay AID720519 (National Center for Advancing Translational Sciences (NCATS), 2013).
Results filed as inconclusive are left out. Active and inactive are the calls of the source. Calls come from the whole dose curve; as a rule, active = well fitted activation curve with a large enough effect; inconclusive = small, poorly fitted or top-dose-only effect; inactive = flat fitted curve, though single readings scatter.

Experiment: qHTS for Inhibitors of Cell Surface uPA Generation: Confirmatory Assay for Cherry-picked Compounds
Settings: cell surface uPA activity generation, qHTS confirmation; series mostly up to 115 µM
In short: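 RAW 264.7 cells at 4000/well, incubated overnight, then treated with compounds. After 24 h at 37 C, viability was read by ATPlite luminescence. An increase in signal indicates blocked uPA-dependent LF entry.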
Potency is the fitted concentration of half-maximal effect.

Potency, inactive:
O=C(NCCCn1cccn1)C1CCC(=O)N(Cc2ccccc2F)C1 (configuration not stated)
CC1(C)CC(CCC(=O)NC(=S)Nc2ccccc2Cl)C(=O)O1 (configuration not stated)
CCOc1ccc(NS(=O)(=O)c2coc(C(N)=O)c2)cc1
COc1cccc(C(=O)Cn2c(NCCCO)nc3ccccc32)c1
Cc1ccc(NC(=O)CS(=O)Cc2nc(-c3ccc(C)cc3)oc2C)cc1 (configuration not stated)
CCC(NC(=S)NCc1ccc(F)cc1)c1ccccc1 (configuration not stated)
CCOc1ccc(CCNC(=O)Cc2ccc(NC3=NC4CS(=O)(=O)CC4S3)cc2)cc1OCC (configuration not stated)
COc1ccc(/C(N)=N/OC(=O)Cc2ccccc2OC)cc1
CN(CCO)c1ccc(C(C(=O)c2ccccc2)c2ccc(N(C)CCO)cc2)cc1
CCOC(=O)C1(CCOc2ccccc2)CCN(Cc2ccc(O)c(OC)c2)CC1
CCOCCCn1c(SCC(=O)Nc2oc(C)c3c(C)n[nH]c(=O)c23)nc2ccccc2c1=O
COc1cc(/C=C(/C#N)C(=O)Nc2ccccc2)ccc1OCc1ccc(C(=O)O)cc1
O=C1C=C(NNC(=O)c2ccncc2)CC(c2ccccc2)C1 (configuration not stated)
CC(C)(C)C(=O)NCCc1nc2ccccc2n1CC(=O)c1ccc(Cl)cc1
O=C(COc1ncnc2sccc12)Nc1cccc(S(=O)(=O)N2CCCC2)c1
Cc1cc(C)n(-c2cc(C(=O)O)cc(C(=O)O)c2)n1

Potency, active:
CCCCn1c(SCC(=O)Nc2cc(C(F)(F)F)ccc2Cl)nnc1C(CC)N(C)C (configuration not stated) 52.1 µM
